Activity calls are given as the source filed them.
Tests used:
[1] = binders of probe aFSTL3 on microarray, primary screen, stem cell growth factor project, biochemical, small-molecule microarray, fluorescence 635/667 (AID 1064); settings: higher = more signal;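 also: measures binding of the biotinylated anti-FSTL3 antibody to printed compounds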
[2] = binders from COS7 lysate, DM2A8 probe, primary screen, torsin A project, cell lysate, small-molecule microarray, fluorescence 635/667 (AID 1065); settings: higher = more signal, COS7 lysate expressing mutant human TOR1A
[3] = binders of probe aFGF2 on microarray, primary screen, stem cell growth factor project, biochemical, small-molecule microarray, fluorescence 635/667 (AID 1067); settings: higher = more signal;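 also: measures binding of biotinylated aFGF2 protein to printed compounds on slides; z-score merges feature fluorescence and signal-to-noise across triplicate slides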
[4] = binders of probe aFGF10 on microarray, primary screen, stem cell growth factor project, biochemical, small-molecule microarray, fluorescence 635/667 (AID 1071); settings: higher = more signal;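 also: score merges 667 nm spot intensity and signal to noise from triplicate slides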
[5] = target: Neurogenic locus notch homolog protein 2 (Homo sapiens) (UniProt Q04721); experiment: Notch2 binders on small-molecule microarrays, primary screen, biochemical, small-molecule microarray, 635 nm fluorescence, stem cell growth factors (AID 1073); settings: Notch2 binding, higher = more signal
[6] = target: Pro-neuregulin-1, membrane-bound isoform (Homo sapiens) (UniProt Q02297); experiment: NRG1 binders on small-molecule microarrays, primary screen, psychiatric disease protein project, biochemical, small-molecule microarray, fluorescence 635/667 (AID 1075); settings: NRG1 binding, 635 nm fluorescence, higher = more signal;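 also: score combines 667 nm spot fluorescence with signal to noise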
[7] = system: Neuregulin-1 EGF-like domain; experiment: binders of neuregulin-1 EGF-like domain, primary screen, biochemical, small-molecule microarray, 635 nm fluorescence (AID 1081); settings: small-molecule microarray binding, higher = more signal;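 also: binding of the protein to compounds printed on small-molecule microarray slides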
[8] = FRG1 promoter luciferase signal modulators, primary screen, FRG1 inhibition for FSHD, cell-based, C2C12 myotubes, firefly/Renilla luciferase, luminescence (AID 1084); settings: higher = more signal, called active from +8 up or from −8 down
[9] = binders of probe aFST on microarray, primary screen, stem cell growth factor project, biochemical, small-molecule microarray, fluorescence 635/667 (AID 1086); settings: higher = more signal;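 also: score merges 667 nm fluorescence with signal-to-noise of each printed compound spot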
[10] = binders of probe aHhip on microarray, primary screen, stem cell growth factor project, biochemical, small-molecule microarray, fluorescence 635/667 (AID 1087); settings: higher = more signal;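 also: score merges spot fluorescence at 667nm with spot signal to noise ratio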
[11] = system: PRMT1 (protein arginine N-methyltransferase 1); experiment: PRMT1 binders on small-molecule microarrays, primary screen, biochemical, small-molecule microarray, 635 nm fluorescence (AID 1088); settings: small-molecule microarray binding, higher = more signal;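 also: binding of Prmt1 protein to compounds spotted on small-molecule microarray slides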
[12] = yeast growth modulation, basal conditions, primary screen, YJM789 clinical isolate, OD600, 24 h (AID 1089);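 also: growth of clinical yeast isolate S. cerevisiae YJM 789 seeded 1000 cells per well; test concentration not given here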; settings: S. cerevisiae YJM789 growth, higher = more signal, called active from +8 up or from −8 down
[13] = fission yeast growth modulation, primary screen, strain 972, OD600, 24 h, no modulator (AID 1090);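 also: basal condition with compound alone and no growth modifier present; test concentration not given here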; settings: S. pombe 972 growth, higher = more signal, called active from +8 up or from −8 down
[14] = S. cerevisiae growth modulation with rapamycin, primary screen, strain BY4716, OD600, 96 h (AID 1091); settings: higher = more signal, called active from +8 up or from −8 down; also: test concentration not given here
[15] = target: Torsin-1A-interacting protein 2 (Homo sapiens) (UniProt Q8NFQ8); experiment: LULL1 binders on small-molecule microarray, primary screen, cell lysate, human LULL1 lysate, 635/667 nm fluorescence (AID 1092); settings: hLULL1 lysate binding, 635 nm fluorescence, higher = more signal;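 also: probe is lysate of COS7 cells overexpressing human LULL1; score merges per-feature 667 nm fluorescence with signal-to-noise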
[16] = E. coli growth modulation, two-sided OD650, primary screen, E. coli filamentation project, strain DRC41, 24 h (AID 1093); settings: OD650, 24 h, higher = more signal, called active from +8 up or from −8 down;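 also: MC1000 strain lacking acrAB efflux and sulA so SOS filamentation is blocked; test concentration not given here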
[17] = small-molecule microarray binders of probe aLefty2, primary screen, biochemical, biotinylated probe, 635/667 nm fluorescence (AID 1094); settings: higher = more signal;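 also: score merges spot fluorescence near 667 nm with spot signal-to-noise ratio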
[18] = system: Noggin (protein binding on small-molecule microarray); experiment: Noggin binders on small-molecule microarray, primary screen, biochemical, 635/667 nm fluorescence (AID 1095); settings: 635 nm fluorescence, higher = more signal;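 also: score merges 667 nm feature fluorescence with signal to noise over triplicate slides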
[19] = target: Neurogenic locus notch homolog protein 3 (Homo sapiens) (UniProt Q9UM47); experiment: NOTCH3 binders on small-molecule microarray, primary screen, biochemical, 635/667 nm fluorescence (AID 1096); settings: NOTCH3 binding, 635 nm fluorescence, higher = more signal
[20] = small-molecule microarray binders of probe aEGFR, primary screen, biochemical, biotinylated probe, 635/667 nm fluorescence (AID 1097); settings: higher = more signal;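 also: probe is a biotinylated anti-EGFR antibody binding compounds printed on slides; score combines fluorescence near 667 nm and signal to noise of each spot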

Neurogenic locus notch homolog protein 3 (Homo sapiens), sequence (Q9UM47 whole entry, looked up): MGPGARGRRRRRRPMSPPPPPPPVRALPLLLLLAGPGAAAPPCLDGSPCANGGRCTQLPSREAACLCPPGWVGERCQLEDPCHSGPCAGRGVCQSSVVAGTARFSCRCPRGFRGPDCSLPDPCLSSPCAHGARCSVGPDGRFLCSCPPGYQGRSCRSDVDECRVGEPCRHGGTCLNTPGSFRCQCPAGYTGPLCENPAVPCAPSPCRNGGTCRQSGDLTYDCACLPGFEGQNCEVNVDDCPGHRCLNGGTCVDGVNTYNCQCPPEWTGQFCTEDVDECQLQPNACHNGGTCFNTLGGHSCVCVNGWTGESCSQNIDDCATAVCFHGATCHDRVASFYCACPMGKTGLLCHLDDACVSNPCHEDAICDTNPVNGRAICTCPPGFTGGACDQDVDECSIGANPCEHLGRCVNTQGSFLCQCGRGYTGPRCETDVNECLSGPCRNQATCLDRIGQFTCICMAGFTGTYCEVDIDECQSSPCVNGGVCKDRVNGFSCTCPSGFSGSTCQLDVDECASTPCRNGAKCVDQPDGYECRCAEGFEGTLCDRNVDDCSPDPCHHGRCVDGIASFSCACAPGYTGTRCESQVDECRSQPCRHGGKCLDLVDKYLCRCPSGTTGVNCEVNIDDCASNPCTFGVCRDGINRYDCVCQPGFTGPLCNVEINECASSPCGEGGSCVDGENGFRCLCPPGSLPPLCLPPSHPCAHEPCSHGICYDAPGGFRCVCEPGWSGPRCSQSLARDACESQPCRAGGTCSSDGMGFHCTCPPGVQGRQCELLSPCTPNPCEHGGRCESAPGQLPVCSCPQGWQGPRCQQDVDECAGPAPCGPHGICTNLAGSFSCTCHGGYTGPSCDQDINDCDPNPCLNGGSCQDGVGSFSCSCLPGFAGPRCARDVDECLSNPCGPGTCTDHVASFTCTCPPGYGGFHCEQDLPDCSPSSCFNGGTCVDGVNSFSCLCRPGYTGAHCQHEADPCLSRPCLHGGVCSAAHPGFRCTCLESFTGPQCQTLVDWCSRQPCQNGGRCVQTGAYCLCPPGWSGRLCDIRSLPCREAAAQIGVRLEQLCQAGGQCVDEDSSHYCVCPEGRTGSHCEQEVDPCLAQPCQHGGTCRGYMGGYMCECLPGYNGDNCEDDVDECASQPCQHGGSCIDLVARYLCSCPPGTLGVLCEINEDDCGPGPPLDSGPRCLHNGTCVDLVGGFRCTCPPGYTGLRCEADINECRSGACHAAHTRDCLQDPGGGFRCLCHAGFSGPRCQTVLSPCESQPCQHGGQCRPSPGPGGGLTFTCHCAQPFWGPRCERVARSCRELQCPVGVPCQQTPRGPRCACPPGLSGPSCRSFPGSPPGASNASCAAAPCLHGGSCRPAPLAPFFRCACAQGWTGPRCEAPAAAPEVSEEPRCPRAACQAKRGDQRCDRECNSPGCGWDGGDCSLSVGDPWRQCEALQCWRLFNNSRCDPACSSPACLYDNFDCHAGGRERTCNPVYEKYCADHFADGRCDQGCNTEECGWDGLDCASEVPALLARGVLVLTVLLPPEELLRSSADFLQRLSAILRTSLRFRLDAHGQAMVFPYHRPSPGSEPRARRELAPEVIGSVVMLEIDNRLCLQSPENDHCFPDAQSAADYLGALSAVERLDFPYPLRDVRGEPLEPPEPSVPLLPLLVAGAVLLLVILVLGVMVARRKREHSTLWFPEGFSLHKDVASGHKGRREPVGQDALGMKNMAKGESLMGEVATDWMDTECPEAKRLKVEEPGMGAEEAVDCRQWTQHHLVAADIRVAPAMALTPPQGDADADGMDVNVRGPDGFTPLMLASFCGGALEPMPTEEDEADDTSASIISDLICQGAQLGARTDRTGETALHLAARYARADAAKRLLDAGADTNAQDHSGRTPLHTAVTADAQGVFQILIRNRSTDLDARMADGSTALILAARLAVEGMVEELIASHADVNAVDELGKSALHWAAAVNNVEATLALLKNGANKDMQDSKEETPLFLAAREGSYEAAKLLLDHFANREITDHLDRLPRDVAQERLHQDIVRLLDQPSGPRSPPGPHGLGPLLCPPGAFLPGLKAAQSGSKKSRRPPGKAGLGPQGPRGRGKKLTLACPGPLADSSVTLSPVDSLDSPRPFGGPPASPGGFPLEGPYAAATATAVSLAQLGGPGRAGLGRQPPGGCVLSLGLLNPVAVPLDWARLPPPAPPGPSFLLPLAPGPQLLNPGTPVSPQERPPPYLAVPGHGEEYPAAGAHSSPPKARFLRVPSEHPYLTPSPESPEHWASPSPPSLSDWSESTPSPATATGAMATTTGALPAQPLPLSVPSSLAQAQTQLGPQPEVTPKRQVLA
Torsin-1A-interacting protein 2 (Homo sapiens), sequence (Q8NFQ8 whole entry, looked up): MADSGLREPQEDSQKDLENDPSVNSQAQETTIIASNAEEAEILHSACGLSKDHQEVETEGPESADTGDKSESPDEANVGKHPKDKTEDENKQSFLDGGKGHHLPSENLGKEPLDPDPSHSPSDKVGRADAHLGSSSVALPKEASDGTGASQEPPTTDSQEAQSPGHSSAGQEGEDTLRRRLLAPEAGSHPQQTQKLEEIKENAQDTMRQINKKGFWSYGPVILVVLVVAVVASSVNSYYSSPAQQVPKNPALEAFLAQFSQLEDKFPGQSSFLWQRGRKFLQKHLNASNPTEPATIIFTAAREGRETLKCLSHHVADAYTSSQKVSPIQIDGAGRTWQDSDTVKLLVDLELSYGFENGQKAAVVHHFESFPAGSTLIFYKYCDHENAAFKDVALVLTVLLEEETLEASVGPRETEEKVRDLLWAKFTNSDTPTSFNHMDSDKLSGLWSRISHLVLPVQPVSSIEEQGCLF
Pro-neuregulin-1, membrane-bound isoform (Homo sapiens), sequence (Q02297 whole entry, looked up, the tested form may be a part, canonical isoform): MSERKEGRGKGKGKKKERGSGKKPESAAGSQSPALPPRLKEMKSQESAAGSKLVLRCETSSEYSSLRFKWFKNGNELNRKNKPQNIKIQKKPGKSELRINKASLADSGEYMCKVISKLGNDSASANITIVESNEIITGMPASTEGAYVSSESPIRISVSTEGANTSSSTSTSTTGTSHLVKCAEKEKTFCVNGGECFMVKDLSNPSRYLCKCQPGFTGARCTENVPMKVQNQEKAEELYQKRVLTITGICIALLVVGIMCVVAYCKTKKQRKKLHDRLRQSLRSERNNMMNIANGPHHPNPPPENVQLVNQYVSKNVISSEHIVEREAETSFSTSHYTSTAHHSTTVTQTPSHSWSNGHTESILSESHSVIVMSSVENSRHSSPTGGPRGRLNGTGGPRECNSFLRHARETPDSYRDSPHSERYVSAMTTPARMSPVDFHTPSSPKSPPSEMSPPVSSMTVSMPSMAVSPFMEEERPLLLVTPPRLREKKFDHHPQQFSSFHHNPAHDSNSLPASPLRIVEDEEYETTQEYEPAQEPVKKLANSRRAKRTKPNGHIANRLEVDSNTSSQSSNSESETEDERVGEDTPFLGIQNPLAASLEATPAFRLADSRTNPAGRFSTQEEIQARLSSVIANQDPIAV

SMILES | composite z-score [1] | composite z-score [2] | composite z-score [3] | composite z-score [4] | composite z-score [5] | composite z-score [6] | composite z-score [7] | z-score [8] | composite z-score [9] | composite z-score [10] | composite z-score [11] | z-score [12] | z-score [13] | z-score [14] | composite z-score [15] | z-score [16] | composite z-score [17] | composite z-score [18] | composite z-score [19] | composite z-score [20]
CC(CCN1CCCc2nc(C)c(C)cc21)=NOC[C@@H](O)COCc1ccco1 | 2.02 | 3.09 | 0.529 | 0.0131 | 0.164 | -0.0146 | 0.919 | 1.05 (inactive) | 2.79 | 3.19 | 1.53 | -1.86 (inactive) | 0.544 (inactive) | -0.831 (inactive) | 0.0346 | 0.798 (inactive) | 1.27 | 2.32 | 1.07 | 1.15
CCOC(=O)[C@H](Cc1ccccc1)NC(=O)CCC1CC(OC(=O)NCCc2ccc(F)cc2)CC2(CCCC(COC(=O)NCc3cccc(C(F)(F)F)c3)O2)O1 (stereo not given in full) | -0.334 | 0.0606 | 0.0102 | 0.758 | 1.49 | 1.28 | 1.05 | -0.342 (inactive) | 0.332 | -0.121 | 1.45 | 0.563 (inactive) | 0.106 (inactive) | 0.029 (inactive) | 2.9 | 0.468 (inactive) | -0.0008 | 0.832 | 1.11 | 0.12
CC(CCN1CCCc2nc(C)c(C)cc21)=NOC[C@@H](C)[C@H](OCc1ccccc1)C(C)C | -0.247 | -0.325 | -0.15 | -0.0055 | -0.766 | -0.162 | -0.995 | -0.14 (inactive) | -0.342 | 0.236 | -0.0185 | -2.02 (inactive) | -1.8 (inactive) | -0.788 (inactive) | 1.4 | -0.287 (inactive) | -0.286 | -0.187 | -0.763 | -0.183
CC(=O)OC[C@H]1O[C@H](C#CCCc2ccccc2)C=C[C@@H]1OC(C)=O | -0.692 | 0.271 | -0.0732 | 0.335 | 0.445 | 1.22 | 0.543 | 0.0903 (inactive) | 0.302 | 0.0053 | 0.374 | 0.664 (inactive) | -2.4 (inactive) | -0.116 (inactive) | 1.38 | 0.396 (inactive) | 0.0092 | 0.57 | 0.341 | -0.021
C[C@H]1CC[C@H]2C(=O)OC(COc3ccc(C(C)(C)C)cc3)CN2[C@@H]1c1ccc(Br)cc1 (stereo not given in full) | -0.373 | -0.52 | -0.169 | 0.62 | -0.123 | 0.449 | 1.05 | 0.458 (inactive) | -0.0895 | -0.0618 | 1.02 | -0.498 (inactive) | -17.9 (active) | -1.73 (inactive) | 1.25 | 1.24 (inactive) | -0.139 | 0.756 | 0.165 | -0.175
O=C1C[C@@H](O)[C@@H](O)[C@@H]2[C@@H]3C(=O)N(Cc4ccccc4)C(=O)[C@@H]3CC[C@H]12 | -0.344 | 0.49 | -0.129 | 0.339 | 0.438 | 0.235 | 0.632 | -0.725 (inactive) | 0.256 | 0.0053 | -0.326 | 0.179 (inactive) | -0.253 (inactive) | -0.138 (inactive) | -0.14 | -0.188 (inactive) | -0.107 | 0.497 | 0.545 | -0.0171
CC(=O)OC[C@H]1O[C@H](CCON=C(C)CCN2CCCc3nc(C)c(C)cc32)C=C[C@@H]1OC(C)=O | -0.293 | 0.704 | -0.0454 | 0.72 | 1.19 | 0.237 | 1.1 | 0.523 (inactive) | 0.522 | 0.0722 | 1.54 | 0.569 (inactive) | 0.339 (inactive) | 0.61 (inactive) | 1.31 | 1.08 (inactive) | 0.118 | 0.754 | 1.04 | 0.577
CC(C)(C)N1C(=O)[C@H]2[C@H]3[C@H](O)[C@H](O)CC(=NOC[C@@H](O)COCc4ccco4)[C@H]3CC[C@H]2C1=O | 0.784 | 0.733 | -0.0423 | 0.227 | 0.0009 | 0.107 | 0.173 | -0.241 (inactive) | 0.616 | -0.0003 | 0.446 | 0.009 (inactive) | 0.287 (inactive) | -0.229 (inactive) | 0.937 | 0.697 (inactive) | 0.0913 | -0.192 | -0.0654 | -0.12
C=CC[C@@H]1C=C[C@H](ON=C2C[C@@H](O)[C@@H](O)[C@@H]3[C@@H]4C(=O)N(CC)C(=O)[C@@H]4CC[C@@H]23)[C@@H](CO)O1 | -0.416 | 1.86 | -0.0793 | 0.228 | -0.395 | -0.417 | -0.33 | 1.15 (inactive) | 0.245 | -0.0994 | 0.245 | 0.442 (inactive) | -0.376 (inactive) | 0.445 (inactive) | -0.004 | -0.876 (inactive) | -0.0736 | 0.107 | -0.724 | -0.119
CCN1C(=O)[C@H]2[C@H]3[C@H](O)[C@H](O)CC(=NO[C@@H]4O[C@H](CO)[C@@H](O)[C@H](O)[C@H]4O)[C@H]3CC[C@H]2C1=O | -0.396 | 1.06 | -0.138 | 0.235 | 1 | 0.259 | 0.108 | -1.07 (inactive) | 0.293 | 0.0274 | -0.26 | -0.862 (inactive) | -0.238 (inactive) | -0.14 (inactive) | -0.127 | 0.12 (inactive) | -0.204 | 0.484 | 0.65 | -0.128

Source: PubChem BioAssay
